Laboratory results from the supplement of paper PMC10849652.
About 7,900 targets were measured; listed, in parts, are those with a hit and a random draw of the rest. About 0.6% of all pairs of compound and target were hits.

Columns and labels:
Assay in all cases: log2 fold change, soluble protein after heating vs DMSO (PISA); higher = thermal stabilisation; K562 cells, 10 uM, 30 min; active = over 0.2 and 3.5 SD of the protein, either way, in both replicates (recomputed)
[1] = compound: CC1=C(C=C(C=C1)NC(=O)C2=CC(=CC=C2)C(C)(C)C#N)NC3=CC4=C(C=C3)N=CN(C4=O)C
Summary of the method: (§1)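 Soluble protein was defined as the supernatant after 21,000xg for 90 min. It came from K562 cells at 2×10^6 cells/mL given 10 μM compound for 30 min, heated in aliquots for 3 min across 48°C-58°C, pooled, and extracted in PBS with 0.5% NP-40 at 4°C, and was quantified by TMTpro 16plex LC-MS/MS with equalised channel sums. Thermal stability against control samples, from duplicates, is reported as log2 fold change.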

[2] = compound: CC1=C(C=C(C=C1)NC(=O)C2=CC(=CC=C2)N(C)C)NC(=O)C3=CC=C(C=C3)O
Summary of the method: as §1

Nexturastat A = compound: CCCCN(Cc1ccc(C(=O)NO)cc1)C(=O)Nc1ccccc1 [Nexturastat A]
Summary of the method: as §1

[3] = compound: CCCS(=O)(=O)Nc1ccc(F)c(C(=O)c2c[nH]c3ncc(Cl)cc23)c1F
Summary of the method: as §1

[4] = compound: CCCc1cc(C)[nH]c(=O)c1CNC(=O)c1cc(-c2ccnc(N3CCN(C)CC3)c2)cc2c1cnn2C(C)C
Summary of the method: as §1

givinostat = compound: CCN(CC)Cc1ccc2cc(COC(=O)Nc3ccc(C(=O)NO)cc3)ccc2c1 [givinostat]
Summary of the method: as §1

barasertib = compound: CCN(CCCOc1ccc2c(Nc3cc(CC(=O)Nc4cccc(F)c4)[nH]n3)ncnc2c1)CCOP(=O)(O)O [barasertib]
Summary of the method: as §1

[5] = compound: CC[C@@H]1C(=O)N(C)c2cnc(Nc3ccc(C(=O)NC4CCN(C)CC4)cc3OC)nc2N1C1CCCC1
Summary of the method: as §1

volasertib = compound: CC[C@@H]1C(=O)N(C)c2cnc(Nc3ccc(C(=O)N[C@H]4CC[C@H](N5CCN(CC6CC6)CC5)CC4)cc3OC)nc2N1C(C)C [volasertib]
Summary of the method: as §1

epoxomicin = compound: CC[C@H](C)[C@@H](C(=O)N[C@@H]([C@@H](C)O)C(=O)N[C@@H](CC(C)C)C(=O)[C@]1(CO1)C)NC(=O)[C@H]([C@@H](C)CC)N(C)C(=O)C [epoxomicin]
Summary of the method: as §1

[6] = compound: CCn1c(C(=O)N(C2CC2)C2CC2)cc2c3c(ncn3C)c(Nc3cc(C)n(C)n3)nc21
Summary of the method: as §1

[7] = compound: CCn1cc(-c2ccnc3[nH]c(-c4cccc(CN(C)C)c4)cc23)c(-c2ccc(NC(=O)N(C)C)cc2)n1
Summary of the method: as §1

rosiglitazone = compound: CN(CCOC1=CC=C(C=C1)C[C@H]2C(=O)NC(=O)S2)C3=CC=CC=N3 (racemic) [rosiglitazone]
Summary of the method: as §1

[8] = compound: CN1C2=C(C3=C1C(=O)N(N=C3)CC4=CC(=CC=C4)N)SC(=C2)S(=O)C
Summary of the method: as §1

[9] = compound: CN1CCC(CNc2ccc3ncc(-c4cccc(OC(F)(F)F)c4)n3n2)CC1
Summary of the method: as §1

[10] = compound: CC1=CC=C(C=C1)SC2=C3C=C(SC3=CN=C2)C(=O)N
Summary of the method: as §1

[11] = compound: CC1=NC(=CC=C1)C2=C(N=C(N2)C(C)(C)C)C3=CC4=NC=CN=C4C=C3
Summary of the method: as §1

vemurafenib = compound: CCCS(=O)(=O)Nc1ccc(F)c(C(=O)c2c[nH]c3ncc(-c4ccc(Cl)cc4)cc23)c1F [vemurafenib]
Summary of the method: as §1

[12] = compound: CC[C@H](C)N1C=C(C2=C(C=C(C=C21)C3=CN=C(C=C3)N4CCNCC4)C(=O)NCC5=C(C=C(NC5=O)C)C)C
Summary of the method: as §1

[13] = compound: CN(C)CC(=O)Nc1ccc2[nH]c(=O)c3ccccc3c2c1
Summary of the method: as §1

Measured: log2 fold change

IP6K1 (UniProt Q92551)
inactive: [1] 0.443 | [2] 0.022 | Nexturastat A 0.232 | [3] -0.015 | [4] 0.068 | givinostat -0.008 | barasertib 0.259 | [5] 0.127 | volasertib -0.176 | epoxomicin 0 | [6] -0.253 | [7] 0.028 | rosiglitazone 0.091 | [8] 0.147 | [9] -0.052

METAP1D (UniProt Q6UB28)
Chain of UniProt Q6UB28 (Q6UB28 whole entry, looked up): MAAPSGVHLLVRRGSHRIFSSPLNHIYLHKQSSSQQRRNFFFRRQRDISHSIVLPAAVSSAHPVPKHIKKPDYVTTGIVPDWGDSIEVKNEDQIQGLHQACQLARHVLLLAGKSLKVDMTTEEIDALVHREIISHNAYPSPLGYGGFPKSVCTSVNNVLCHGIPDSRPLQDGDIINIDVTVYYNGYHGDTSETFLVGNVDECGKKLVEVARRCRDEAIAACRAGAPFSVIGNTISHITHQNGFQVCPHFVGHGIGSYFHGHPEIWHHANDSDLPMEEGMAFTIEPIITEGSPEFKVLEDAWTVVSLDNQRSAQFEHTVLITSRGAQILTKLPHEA
inactive: [1] -0.022 | [2] 0.009 | [10] 0.047 | [11] -0.09 | Nexturastat A -0.087 | vemurafenib -0.032 | [3] -0.053 | [4] 0.056 | givinostat -0.054 | barasertib -0.074 | [5] 0.031 | volasertib -0.082 | [12] 0.051 | epoxomicin 0.074 | [6] -0.039 | [13] -0.065 | rosiglitazone 0.013 | [8] 0.052

JAK3 (UniProt P52333)
Chain of UniProt P52333 (P52333 whole entry, looked up): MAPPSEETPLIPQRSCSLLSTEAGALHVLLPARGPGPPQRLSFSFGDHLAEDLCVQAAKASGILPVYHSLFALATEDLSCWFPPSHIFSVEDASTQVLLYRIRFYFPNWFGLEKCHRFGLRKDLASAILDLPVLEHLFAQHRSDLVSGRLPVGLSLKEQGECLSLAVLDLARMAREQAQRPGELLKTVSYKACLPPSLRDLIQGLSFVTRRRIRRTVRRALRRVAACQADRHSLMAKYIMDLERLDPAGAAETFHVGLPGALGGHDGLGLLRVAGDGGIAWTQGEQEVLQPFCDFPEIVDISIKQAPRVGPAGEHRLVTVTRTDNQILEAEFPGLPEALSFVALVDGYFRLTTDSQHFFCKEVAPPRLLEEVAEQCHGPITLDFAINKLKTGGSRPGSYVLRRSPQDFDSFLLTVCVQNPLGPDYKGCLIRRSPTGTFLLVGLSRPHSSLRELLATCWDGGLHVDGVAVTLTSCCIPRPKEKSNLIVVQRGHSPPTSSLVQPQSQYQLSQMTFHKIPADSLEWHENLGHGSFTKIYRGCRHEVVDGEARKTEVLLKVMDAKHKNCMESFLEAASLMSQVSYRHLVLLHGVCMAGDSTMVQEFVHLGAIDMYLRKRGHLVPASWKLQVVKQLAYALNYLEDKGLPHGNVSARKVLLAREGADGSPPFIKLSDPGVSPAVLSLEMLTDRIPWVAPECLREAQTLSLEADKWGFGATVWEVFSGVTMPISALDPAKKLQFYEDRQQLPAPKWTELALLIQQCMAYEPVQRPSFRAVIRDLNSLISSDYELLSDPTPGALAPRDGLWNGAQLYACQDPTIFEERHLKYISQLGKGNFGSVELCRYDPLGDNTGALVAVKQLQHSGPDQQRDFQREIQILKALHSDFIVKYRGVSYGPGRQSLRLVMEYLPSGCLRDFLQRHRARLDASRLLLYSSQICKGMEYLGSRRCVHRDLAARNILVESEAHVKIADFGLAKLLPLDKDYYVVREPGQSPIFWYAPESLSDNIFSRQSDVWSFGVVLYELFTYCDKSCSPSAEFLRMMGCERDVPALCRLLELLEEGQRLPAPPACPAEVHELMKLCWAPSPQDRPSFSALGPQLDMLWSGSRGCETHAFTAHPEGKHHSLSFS
active: Nexturastat A -0.478
inactive: [1] -0.002 | [2] -0.056 | [10] 0.066 | [11] 0.099 | vemurafenib -0.032 | [3] -0.029 | [4] 0.016 | givinostat -0.16 | barasertib 0.016 | volasertib -0.075 | [12] 0.09 | epoxomicin -0.033 | [6] 0.081 | [7] 0.128 | [13] -0.042 | rosiglitazone 0.011 | [8] -0.01 | [9] 0.012

MED7 (UniProt O43513)
inactive: [1] 0.049 | [2] -0.023 | [10] -0.009 | [11] 0.015 | Nexturastat A 0.212 | vemurafenib -0.021 | [3] -0.093 | givinostat -0.008 | barasertib -0.149 | volasertib 0.139 | [12] -0.287 | epoxomicin 0.127 | [6] 0.015 | [13] 0.021 | rosiglitazone -0.059 | [8] -0.172

MED12 isoform 2 (UniProt Q93074)
Chain of UniProt Q93074 (Q93074 whole entry, looked up): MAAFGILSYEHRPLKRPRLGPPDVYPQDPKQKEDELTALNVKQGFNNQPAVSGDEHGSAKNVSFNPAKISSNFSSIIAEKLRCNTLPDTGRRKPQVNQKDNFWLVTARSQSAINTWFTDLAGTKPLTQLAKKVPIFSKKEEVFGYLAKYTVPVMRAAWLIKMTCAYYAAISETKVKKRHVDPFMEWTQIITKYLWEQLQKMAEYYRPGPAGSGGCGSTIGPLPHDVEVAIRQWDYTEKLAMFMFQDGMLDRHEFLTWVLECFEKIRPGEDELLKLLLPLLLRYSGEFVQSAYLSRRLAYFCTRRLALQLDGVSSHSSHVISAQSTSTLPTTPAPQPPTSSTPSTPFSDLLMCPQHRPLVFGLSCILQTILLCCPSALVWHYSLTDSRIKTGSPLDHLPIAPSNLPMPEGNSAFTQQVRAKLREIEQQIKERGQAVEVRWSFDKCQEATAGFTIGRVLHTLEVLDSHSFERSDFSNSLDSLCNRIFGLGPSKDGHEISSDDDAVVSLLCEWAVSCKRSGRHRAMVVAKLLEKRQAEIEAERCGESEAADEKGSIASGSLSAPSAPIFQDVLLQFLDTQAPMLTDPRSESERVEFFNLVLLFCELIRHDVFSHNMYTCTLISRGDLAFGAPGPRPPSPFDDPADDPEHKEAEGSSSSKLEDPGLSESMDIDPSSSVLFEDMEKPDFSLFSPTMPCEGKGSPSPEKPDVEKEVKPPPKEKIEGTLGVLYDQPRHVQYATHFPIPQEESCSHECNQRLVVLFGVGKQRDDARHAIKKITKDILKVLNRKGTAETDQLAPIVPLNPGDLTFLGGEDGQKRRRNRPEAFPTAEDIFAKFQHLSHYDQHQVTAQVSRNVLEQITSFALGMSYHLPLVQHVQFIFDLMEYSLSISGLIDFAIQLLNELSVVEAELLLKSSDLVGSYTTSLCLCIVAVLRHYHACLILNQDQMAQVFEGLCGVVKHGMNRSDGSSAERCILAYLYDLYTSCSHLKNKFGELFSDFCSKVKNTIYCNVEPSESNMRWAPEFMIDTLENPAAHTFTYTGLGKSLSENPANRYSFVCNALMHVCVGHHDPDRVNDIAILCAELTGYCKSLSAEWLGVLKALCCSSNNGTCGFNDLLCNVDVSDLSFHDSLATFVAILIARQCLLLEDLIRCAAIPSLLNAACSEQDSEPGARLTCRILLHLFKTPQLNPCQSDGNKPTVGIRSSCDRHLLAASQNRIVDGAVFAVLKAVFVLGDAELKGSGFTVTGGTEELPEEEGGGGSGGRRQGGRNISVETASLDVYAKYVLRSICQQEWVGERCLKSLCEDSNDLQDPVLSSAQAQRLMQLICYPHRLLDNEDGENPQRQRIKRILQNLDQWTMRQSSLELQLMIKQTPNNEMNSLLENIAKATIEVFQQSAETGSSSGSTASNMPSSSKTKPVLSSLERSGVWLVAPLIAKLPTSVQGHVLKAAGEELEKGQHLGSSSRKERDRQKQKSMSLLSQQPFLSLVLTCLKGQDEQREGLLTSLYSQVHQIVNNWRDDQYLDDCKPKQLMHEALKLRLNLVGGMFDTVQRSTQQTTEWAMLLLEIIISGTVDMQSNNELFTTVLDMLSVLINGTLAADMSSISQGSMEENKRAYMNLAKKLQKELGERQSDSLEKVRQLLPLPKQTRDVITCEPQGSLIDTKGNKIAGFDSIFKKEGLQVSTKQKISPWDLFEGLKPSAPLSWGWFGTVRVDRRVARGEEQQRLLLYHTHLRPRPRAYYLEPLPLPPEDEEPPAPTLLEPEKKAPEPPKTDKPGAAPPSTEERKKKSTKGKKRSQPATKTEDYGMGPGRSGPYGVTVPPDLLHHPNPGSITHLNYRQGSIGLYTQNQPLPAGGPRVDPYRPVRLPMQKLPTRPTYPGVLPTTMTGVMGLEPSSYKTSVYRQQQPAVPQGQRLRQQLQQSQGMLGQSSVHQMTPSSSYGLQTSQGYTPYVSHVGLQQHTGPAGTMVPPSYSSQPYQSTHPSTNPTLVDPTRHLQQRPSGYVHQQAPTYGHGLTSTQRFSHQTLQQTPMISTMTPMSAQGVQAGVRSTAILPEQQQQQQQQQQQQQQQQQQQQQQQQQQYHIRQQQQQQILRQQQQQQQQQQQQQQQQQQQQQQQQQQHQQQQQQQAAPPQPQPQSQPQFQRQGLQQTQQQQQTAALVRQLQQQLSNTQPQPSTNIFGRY
inactive: [1] 0.034 | [2] -0.202 | [10] -0.015 | [11] -0.09 | Nexturastat A 0.012 | [3] 0.071 | [4] 0.023 | givinostat 0.106 | barasertib -0.135 | [5] -0.055 | volasertib -0.211 | [12] 0.091 | epoxomicin -0.17 | [6] 0.083 | [7] 0.086 | rosiglitazone 0.074 | [8] 0.154 | [9] -0.071

MFAP3 (UniProt P55082)
inactive: [1] 0.038 | Nexturastat A 0.11 | vemurafenib -0.115 | barasertib 0.05 | epoxomicin -0.054 | [13] -0.118 | rosiglitazone 0.046 | [8] -0.008

MAP2K5 (UniProt Q13163)
inactive: [2] -0.085 | [11] 0.017 | [8] 0.457

MARCHF3 (UniProt Q86UD3)
inactive: [1] 0.001 | [10] -0.008 | Nexturastat A 0.081 | [3] -0.01 | barasertib 0.025 | [5] 0.116 | volasertib 0.011 | [12] 0.018 | epoxomicin 0.036 | rosiglitazone 0.093

MED29 (UniProt Q9NX70)
Chain of UniProt Q9NX70 (Q9NX70 whole entry, looked up): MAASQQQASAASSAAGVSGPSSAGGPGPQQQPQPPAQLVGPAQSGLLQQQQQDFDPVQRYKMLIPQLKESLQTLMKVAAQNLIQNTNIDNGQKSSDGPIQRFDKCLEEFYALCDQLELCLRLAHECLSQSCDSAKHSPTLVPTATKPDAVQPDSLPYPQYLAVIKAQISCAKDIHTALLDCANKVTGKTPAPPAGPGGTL
inactive: [10] -0.075 | [3] 0.131 | [4] 0.025 | givinostat -0.076 | volasertib -0.115 | [12] 0.055 | [6] -0.044 | [8] -0.056

LDLRAP1 (UniProt Q5SW96)
inactive: [2] -0.028 | [11] -0.102 | givinostat 0.284 | barasertib 0.146 | [6] -0.045 | rosiglitazone -0.023

LAMP2 isoform 2 (UniProt P13473)
inactive: [10] -0.07 | [11] 0.003 | Nexturastat A -0.015 | vemurafenib -0.082 | [3] -0.093 | [4] -0.071 | givinostat -0.158 | barasertib 0 | [5] -0.137 | volasertib -0.081 | [12] -0.078 | epoxomicin -0.016 | [6] 0.028 | [7] -0.01 | [13] 0.012 | rosiglitazone -0.035 | [8] -0.112
active: [9] -0.485

MAPRE3 isoform 2 (UniProt Q9UPY8)
inactive: [10] -0.075 | [11] -0.065 | [3] 0.029 | volasertib 0.165 | [12] 0.04

MGRN1 isoform 2 (UniProt O60291)
inactive: [2] -0.059 | [10] 0.021 | [11] -0.02 | [3] -0.307 | givinostat 0.012 | barasertib 0 | volasertib -0.115 | [6] 0.071 | [7] -0.072 | rosiglitazone 0.014 | [9] -0.07

LRRFIP1 isoform 4 (UniProt Q32MZ4)
inactive: [11] 0.186 | Nexturastat A -0.077 | givinostat 0.011 | epoxomicin -0.113 | [6] -0.1 | [7] 0.212 | [8] 0.105 | [9] 0.349

LAPTM4B (UniProt Q86VI4)
inactive: [1] 0 | [4] -0.228 | givinostat 0.128 | barasertib 0.002 | [5] 0.063 | [6] -0.12 | [7] 0.216 | rosiglitazone -0.024
active: [9] 0.968

KMT5A (UniProt Q9NQR1)
inactive: [1] 0.07 | [7] 0.091 | [9] -0.2

LGALS8 isoform 2 (UniProt O00214)
active: [9] 0.93
inactive: [1] 0.01 | [11] -0.228 | Nexturastat A 0.288 | vemurafenib -0.013 | [4] -0.062 | givinostat 0.072 | barasertib 0.13 | [5] 0.19 | epoxomicin -0.05 | [6] -0.029 | [7] -0.121 | [13] 0.067 | rosiglitazone -0.263 | [8] 0.328

IKZF1 (UniProt R9R4D9)
inactive: [10] -0.116 | [11] 0.026 | [3] 0.033 | volasertib 0.085 | [7] -0.247 | [8] 0.229 | [9] 0.05

IPP (UniProt Q9Y573)
inactive: barasertib -0.139 | rosiglitazone -0.24

KIF21A (UniProt H0YI78)
inactive: [2] -0.001 | givinostat 0.447 | [6] -0.05

LSR (UniProt M0QZL9)
inactive: [1] -0.324 | Nexturastat A -0.157 | vemurafenib 0.024 | epoxomicin 0.076 | [13] -0.125

ING5 (UniProt Q8WYH8)
active: [5] -0.561 | volasertib -1.47
inactive: [10] 0.058 | [11] -0.052 | [3] -0.011 | [4] -0.237 | givinostat 0.316 | [6] -0.046

IGFBP6 (UniProt P24592)
inactive: [2] 0.03 | vemurafenib 0.189 | [13] -0.186 | [8] 0.107

MCOLN3 (UniProt Q8TDD5)
Chain of UniProt Q8TDD5 (Q8TDD5 whole entry, looked up): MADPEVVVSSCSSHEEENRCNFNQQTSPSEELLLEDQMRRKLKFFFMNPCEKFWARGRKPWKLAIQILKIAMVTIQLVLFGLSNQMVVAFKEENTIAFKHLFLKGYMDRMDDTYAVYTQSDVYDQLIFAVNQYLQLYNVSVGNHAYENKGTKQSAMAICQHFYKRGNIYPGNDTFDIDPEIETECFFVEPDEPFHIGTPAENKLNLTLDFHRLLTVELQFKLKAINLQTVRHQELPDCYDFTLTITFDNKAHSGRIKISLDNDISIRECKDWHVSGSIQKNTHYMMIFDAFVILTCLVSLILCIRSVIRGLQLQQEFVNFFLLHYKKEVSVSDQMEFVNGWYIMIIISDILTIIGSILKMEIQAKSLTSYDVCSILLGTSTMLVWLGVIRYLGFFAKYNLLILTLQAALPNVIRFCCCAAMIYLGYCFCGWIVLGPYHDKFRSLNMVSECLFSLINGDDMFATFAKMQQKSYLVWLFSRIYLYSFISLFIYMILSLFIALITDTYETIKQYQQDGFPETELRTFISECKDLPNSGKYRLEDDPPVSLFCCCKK
inactive: [2] 0.013 | [10] 0.15 | [3] 0.014 | [4] -0.481 | givinostat 0.221 | barasertib -0.171 | [5] 0.094 | volasertib -0.136 | [12] -0.071 | [6] -0.132 | [7] 0.027 | rosiglitazone 0.128 | [9] -0.084

MELK (UniProt Q14680)
Chain of UniProt Q14680 (Q14680 whole entry, looked up): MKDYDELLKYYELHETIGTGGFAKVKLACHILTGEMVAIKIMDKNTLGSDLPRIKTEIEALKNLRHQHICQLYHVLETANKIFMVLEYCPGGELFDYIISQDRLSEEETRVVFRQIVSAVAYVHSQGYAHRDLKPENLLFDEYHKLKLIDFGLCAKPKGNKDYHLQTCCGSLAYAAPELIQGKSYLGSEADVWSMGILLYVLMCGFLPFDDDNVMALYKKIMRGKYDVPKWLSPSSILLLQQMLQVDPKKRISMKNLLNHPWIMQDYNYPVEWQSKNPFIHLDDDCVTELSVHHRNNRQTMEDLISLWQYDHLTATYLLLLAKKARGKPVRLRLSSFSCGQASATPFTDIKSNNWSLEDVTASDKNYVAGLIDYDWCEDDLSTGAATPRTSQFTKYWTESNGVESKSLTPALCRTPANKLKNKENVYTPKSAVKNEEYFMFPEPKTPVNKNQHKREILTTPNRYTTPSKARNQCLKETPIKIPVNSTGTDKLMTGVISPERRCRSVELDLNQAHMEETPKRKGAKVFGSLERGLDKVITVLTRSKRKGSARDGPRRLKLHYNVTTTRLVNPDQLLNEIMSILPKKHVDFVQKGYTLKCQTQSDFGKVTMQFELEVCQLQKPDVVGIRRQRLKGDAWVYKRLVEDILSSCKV
active: volasertib -1.41
inactive: [1] -0.026 | [10] 0.111 | [11] -0.015 | Nexturastat A 0.134 | [3] 0.02 | givinostat -0.023 | barasertib 0.048 | [5] -0.429 | [12] 0.334 | epoxomicin 0.077 | [6] -0.009 | [7] -0.114 | rosiglitazone -0.003 | [8] 0.034 | [9] -0.426

MAP4K4 isoform 6 (UniProt O95819)
inactive: [1] -0.031 | vemurafenib -0.052 | [4] 0.393 | [5] -0.241 | [12] 0.109 | [13] -0.083 | [8] 0.261

KIZ (UniProt Q2M2Z5)
inactive: [2] 0.057 | [10] 0.003 | [11] -0.068 | [3] -0.181 | [5] 0.104 | volasertib 0.262 | [7] -0.202 | [9] -0.399

LSR isoform 3 (UniProt Q86X29)
inactive: [1] -0.232 | [10] 0.04 | [3] 0.158 | [4] -0.081 | volasertib -0.096 | [8] 0.047
